Reference: the supplement of paper PMC3334620
The full ranking holds about 33,000 sequences; the median of “E-score (-0.5 to 0.5)” is about -0.013, and the highest 2% start at about 0.3. The list comes from a sample in which the highest values are over-represented; it also holds similar and randomly drawn sequences.

biological target: T1, Msn1 (UniProt P22148); assay: PBM E-score (8-mer binding enrichment) (E-score (-0.5 to 0.5)); higher = stronger / more preferred TF binding; settings: protein concentration: 200 nM; construct: GST-full length
T1 sequence: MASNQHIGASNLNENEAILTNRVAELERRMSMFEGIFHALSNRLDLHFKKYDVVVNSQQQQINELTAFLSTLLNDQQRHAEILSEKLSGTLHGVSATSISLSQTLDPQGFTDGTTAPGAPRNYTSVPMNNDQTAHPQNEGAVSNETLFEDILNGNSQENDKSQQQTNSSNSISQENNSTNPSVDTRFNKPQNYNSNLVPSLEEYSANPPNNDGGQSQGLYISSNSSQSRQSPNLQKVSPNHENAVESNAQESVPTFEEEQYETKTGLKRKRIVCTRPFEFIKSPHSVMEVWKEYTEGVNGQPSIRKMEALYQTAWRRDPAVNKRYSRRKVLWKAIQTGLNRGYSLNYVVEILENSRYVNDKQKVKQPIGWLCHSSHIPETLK
Method: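 Universal 'all 10-mer' protein binding microarrays (Agilent AMADID 015681) probed with GST-tagged S. cerevisiae TFs (full-length or DBD) made by in vitro transcription/translation (PURExpress), about 100-200 nM. Bound TF was detected with fluorescent anti-GST. Each ungapped 8-mer (which stands for itself and its reverse complement) is scored by the PBM enrichment score (E-score), a modified Wilcoxon-Mann-Whitney statistic from -0.5 to +0.5, computed with the Universal PBM Analysis Suite. Scale: above 0.35 generally sequence-specific binding.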

Sequence | PBM E-score
CGATTGTC | 0.348
AGCTGGTC | -0.0428
AGAGTCCT | -0.0894
ACGTACAA | 0.234
CTTAGGAC | 0.269
AGGTCCAG | 0.0683
CCGGGATC | 0.0583
GAGACAAA | 0.442
GGGAGCAC | -0.276
TACTCGAA | -0.00961
TGTCATAA | 0.397
GAATGTGA | 0.076
AGATTTAT | 0.0411
CAATAAGC | 0.00863
ACGACAAT | 0.24
AATTCCTC | -0.0412
ATGTGTCA | 0.217
CACCAGAC | 0.00954
TGTACCAA | 0.328
GTGTACAC | 0.162
ATATCTGG | 0.045
AAATGTCT | 0.486

Sequence | PBM E-score
CATTTAAC | 0.188
TTAGAAAA | 0.109
AGGACATG | 0.484
CGTCGCAA | 0.0166
GACAAACC | 0.445
ATTTTGTC | 0.468
AATTTGTA | 0.28
CCTGTTGA | -0.00042
GTTGAGGA | -0.00729
GCGCTTGA | 0.00998
ACGCAAGC | -0.0684
CTGGTACC | -0.121
CCGGCTCC | -0.269
AAGACATG | 0.337
AGGACTTC | 0.243
AGCATGCG | -0.0235
ACAGGTGG | -0.0714
ACTTGTCC | 0.467
CGCATGTC | 0.426
CAAATCAA | 0.126
CAATGTGC | -0.121
AATCGAGT | -0.0102

Sequence | PBM E-score
AAGTACAG | 0.0535
CACATAAC | 0.0195
AAGGATTG | 0.191
TAGGACCA | 0.202
GGGACACA | 0.449
CTAAATTA | 0.144
GTAAGGAC | 0.268
AATGGTTG | -0.0125
CCTTGTCG | 0.0372
CAGGGACA | 0.47
GCATTTTA | 0.109
AAGCAAGG | -0.0227
CTGGTACA | 0.329
ATGTCATA | 0.448
CCACAAGC | -0.0513
GGCAAACC | -0.244
ATTTCCAC | 0.106
GACAAGCC | 0.318
AGGGTAAC | -0.177
AACCACGT | -0.0931
GCATTTGA | 0.051
CGGACAAA | 0.484

Sequence | PBM E-score
GATGTCAA | 0.0785
CAGACAAG | 0.28
TAAGGAGA | -0.255
CGCCAGCG | -0.278
AGCGTGTC | 0.0384
CCGATTGC | 0.104
CTTGAGAC | 0.0475
AGACACAG | 0.131
CAGATGTC | 0.347
CCAACGGA | -0.08
CGACGCCG | 0.0839
ACATACAT | 0.309
CTAATGAC | -0.12
GCAGTAGC | -0.289
TGCACACA | 0.0221
CAGGTGAA | 0.0265
CTTGTCAA | 0.162
AAGGACGA | 0.0414
CGGAGGAC | 0.0943
CTGTCGTA | -0.0467
ATCCTACA | -0.189
ATCACGGA | 0.136

Sequence | PBM E-score
ATATTCCC | 0.0634
AGACAAAA | 0.437
GACATCAC | 0.118
AAGACTAT | -0.0507
ATGTCAAG | 0.217
GGCAGCGA | -0.245
ACAATACT | 0.325
AAGCTAAA | 0.12
ACAAAAAC | 0.319
ACCGAGAA | 0.149
TGTCTCAA | 0.384
ACATATGA | 0.311
ATGCGTTA | -0.0377
GCATATGC | -0.0698
ATCACCTA | 0.0704
CGACATGC | 0.218
CCATGGAG | -0.119
TAGCAGGA | 0.0461
AGACACAC | 0.133
ATTTCGGA | 0.239
GATAGACC | -0.0609
